The text below walks through data of the supplement of paper PMC6555819.

This test deals with FXR:RXRa (NR concentration 270 nM, RXRa partner concentration 90 nM). Put plainly: PBM binding z-score (relative to random genomic background probes); higher = stronger binding; sequences stand for … in GC…GCGATTGACAGCGTAGAATGAAGG
The essentials:
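Random background probes are the reference for binding z-scores. These scores derive from regression-normalized fluorescence on custom Agilent 4×180K protein-binding microarrays incubated 1 h with ligand-free nuclear receptor dimers. Binding was detected with antibodies against each partner (one per run).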
CCTACTGGGCCAACGTCATTGATCAGTCAAAGCA had a PBM binding z-score of -0.18.

In the case of CCGACTCGGGCAGAAAGGTTACCATACCATCCGG, the PBM binding z-score came to 0.546. The result for CCTTCTGGGCCACGAAAGGTCATTGATTCAGTGA reads 4.23. In the case of ACTAGCAGGCCGAGGGTCACTCAAGATTAGTCCG it was 0.88. In the case of CCTATTAGTTGACCATAAGGGCAACCGAAGCTCG it was 1.08; in that of ACTATTAGTTGACTTACGGCAACCGATACGACGC, 0.213; in that of CCGGCTAGGTCAATGGTCAGCTAAAGCAGCTCGC, 3.18. With TCTAGCAGGCCAGAGGGTCGCTCAAGAGGTACGG, the PBM binding z-score was -2.83.

The sequence ACTTCCGGGTCAACGAGGTTATAGCACGCGTATA came in with a PBM binding z-score of 6.37.

Sequence CCGACTGAGGCATAAGGTTACCATAAGCCAGCCC came in with a PBM binding z-score of 0.414. In the case of GGAACGAGGGCAAGTTGACAGCAGAGTTTGATGG it was 0.854; in that of CCAGACTGGTGAGAAGGTAACTCAGCCTCGATTA, -0.309; in that of CGTCCAAGGTCAGAGAGGTCAGTGGATGCCGAGT, 6.14.

TCGGACAGGTGAAGGTAACTCAGGTACGCAGTCG had a PBM binding z-score of 0.451.

As to GCTATTAGTTGAAAGGGCAACCGAATGATTCTCG, the PBM binding z-score worked out at 0.555. In the case of ACAGACAGGTGATGAAGGTGACTCAGGCTATCAT it was 0.202; in that of ACTATTAGTTGAGACGATGGCAACCGATAGGTTG, -0.242; in that of ACACCAAGGTGATCGTGAGGTCGTTGATACTAAC, 1.59. As to TGAATGAGGTTATAAAATCAGGGAACGTTGCAAA, the PBM binding z-score came to 0.804.

As for TATACAGGGTCAAAAGCCAGAGTACGAATGTCGA, the PBM binding z-score amounted to 5.93. In the case of ACTTACGGGTCACCGAGGTTATAGCACGCGTATA it was 7.33; in that of TCTGGTAGGTCAGTTGGTCAGCTAACGAGCTGCC, 1.49. The result for AATACAGCGTCATCGTAGGCCAGAGTACGCACAG reads -0.326. In the case of CGTCAAAGTTCAACTCAGGTAACGTAAAGCACGC it was 7.13; in that of ATATGTAGGTTAAGGGTGATTCAGGTTGGTTCGC, 0.984; in that of CCAGACAGGTGAAAGATAACTCAGTCTGGTACGC, -0.034. On to TCTAGTTGATCAAAGGTCACACACTCGAAATGCG, for which the PBM binding z-score turned out to be 5.64. The result for TCTCGGAGGACAGGAAGGTCAGAGCTTTCCAGAG reads 0.736. In the case of CTCTAAAGGTCGGTTGAGGTGAGTATACGGATAA it was 2.41; in that of CGTCCAAGGTCAGAGAGGTTAGTGAATGCCGAGT, 5.32. The sequence CCGACTGCGGCAAGGTTACCATAACGCACAGCCA returned a PBM binding z-score of 0.311. The result for CCTAGCAGGACAATCTGGGTCACTCAAGGCTTGA reads 1.05; that for AGGCAAAGTTCACTAGGTAACGTAAGATTCAGCT, 5.31. As for CTCGAAAGGACGGTTGAGGTGAGTATACGGATAA, the PBM binding z-score was determined as 0.507. The result for CGAACGAGGGCATGAGTCGATAGCAAATGCCGAT reads 0.37; that for CCTACTTGGCCAAAAAGGTCATTGATGCCGATAA, 4.39; that for CCTACTGGGCCATCAGGTCATTAATATCAACGTT, 1.02. Sequence TCTAGTTGGTCAGGGAGGTCACACACGACGGGTA yielded a PBM binding z-score of 3.15. In the case of GCTAGCAGGCCAATTGGGTCACTCAATGACGGGC it was -0.057.
